An excerpt weighted towards active compounds, which were near 10% of everything screened.
3T3 cytotox – NIH 3T3 cell cytotoxicity; hit rate 4.3% among 94,000; NIH 3T3 viability, CellTiter-Glo ATP luminescence, 48-72 h; AID 1345082; Potency, µM (series often up to 96.7 µM), for inactives: at the top dose activity change, negative = cytotoxicity, hits mostly inhibitors; also: nearly all actives have a fitted effect of over 55% in size
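Cytotoxicity is measured as loss of cellular ATP: NIH 3T3 cells (400/well) are exposed to compound for 48 or 72 hr at 37 °C, then CellTiter-Glo luminescence is imaged after 10 min at room temperature.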
Luciferase inh – blocks purified firefly luciferase enzyme activity; P08659; purified P. pyralis luciferase, luminescence, biochemical; Potency, µM (series often up to 115 µM), hits mostly inhibitors; hit rate 2.5% among 76,000; also: nearly all actives have a fitted effect of over 65% in size
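Luminescence read by CCD imager after adding enzyme (10nM final) to wells holding compound, titrated in qHTS. Substrates 10uM each D-luciferin and ATP; buffer 50mM Tris acetate pH 7.5, 10mM Mg acetate, Tween-20, BSA.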
GPT2 inh – GPT2 alanine aminotransferase inhibition; Recombinant GPT2, coupled pyruvate oxidase/HRP Amplex Red fluorescence; Potency, µM (doses to about 57.7 µM), for inactives: top-dose activity change, negative = inhibition, most hits filed as inhibitors; hit rate 0.25% among 100,000; also: nearly all actives have a fitted effect of over 60% in size
Target sequence (Q8TD30 whole entry, looked up): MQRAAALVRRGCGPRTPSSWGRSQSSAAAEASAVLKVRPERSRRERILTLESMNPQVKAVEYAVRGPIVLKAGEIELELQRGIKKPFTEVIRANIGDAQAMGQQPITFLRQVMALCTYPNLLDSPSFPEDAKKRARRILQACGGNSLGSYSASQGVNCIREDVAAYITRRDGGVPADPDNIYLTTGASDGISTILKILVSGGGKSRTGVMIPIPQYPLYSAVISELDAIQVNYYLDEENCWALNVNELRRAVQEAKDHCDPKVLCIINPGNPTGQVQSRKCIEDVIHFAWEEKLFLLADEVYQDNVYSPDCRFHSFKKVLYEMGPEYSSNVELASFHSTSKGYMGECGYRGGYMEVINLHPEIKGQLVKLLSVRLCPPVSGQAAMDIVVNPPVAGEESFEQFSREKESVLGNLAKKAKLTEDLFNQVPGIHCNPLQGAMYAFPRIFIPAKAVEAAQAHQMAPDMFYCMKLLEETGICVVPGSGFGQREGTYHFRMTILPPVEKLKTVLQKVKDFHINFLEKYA
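Recombinant GPT2 (10ng/uL) with 250uM a-KG and 2mM L-alanine, 30 min at room temperature, in HEPES pH 7.5 buffer. Pyruvate detected by pyruvate oxidase/HRP/Amplex Red fluorescence after 30 min in the dark; AOA (50uM) as positive control.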
HEK cytotox – HEK 293 cell cytotoxicity; HEK 293 viability, ATP luminescence (CellTiter-Glo), 48-72 h; Potency, µM (series often up to 115 µM), without a hit: at the top dose activity change, negative = cytotoxicity, most hits filed as inhibitors; hit rate 6.6% among 94,000; AID 1345083; also: nearly all actives have a fitted effect of over 60% in size
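HEK 293 seeded at 250 cells/well receive compound via pintool. After 48 or 72 hr at 37 degree Celsius, 5% CO2 and 95% humidity, CellTiter-Glo is dispensed and luminescence read following 10 min at room temperature.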
NPR1 antag – human Npr1 receptor antagonism. P16066. HEK293 hNpr1 GloSensor cGMP, ANP-stimulated luminescence. Potency, µM (top dose mostly 46.3 µM), for inactives: at the highest dose activity change, negative = inhibition, most hits filed as inhibitors. hit rate 1.6% among 76,000. AID 1347048; calls by dose curve; also: nearly all actives have a fitted effect of over 60% in size
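HEK293 cells stably expressing human Npr1 and cGMP GloSensor pGS-40F, loaded 2 h with 2% GloSensor reagent, given compound 30 min at room temperature. Luminescence read before and 20 min after 0.1 nM hNppA.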
Starred values were filed as active, the others as inactive; i = inactive; ? = inconclusive; . = no result shown; ! = not confirmed by another sample; [ ] = another dose, or the depositor's remark. Unless noted, calls follow the shape of the dose curve; as a rule, active = well fitted curve in the direction sought with a large enough effect; inconclusive = small, poorly fitted or top-dose-only effect, or another doubt; inactive = no such curve, though single readings can be large; an effect the other way counts as inactive or inconclusive. % is scaled to controls: 0 for no effect and ±100 for the full control effect; potency is read from the fitted curve at half-maximal effect.

SMILES	3T3 cytotox	Luciferase inh	GPT2 inh	HEK cytotox	NPR1 antag
CC(C)c1cccc(NC(=O)Cn2cccc2-c2nc(-c3ccc4c(c3)OCO4)no2)c1	28µM*	i	3%	?	-3%
O=C(NCCc1ccc(Cl)cc1)C1CN(c2cccc(Cl)c2)C(=O)N1 (configuration not stated)	35µM*!	i	i	?	8%
COc1ccccc1NC(=O)COc1cccc(-c2nnc3n2CCCC3)c1	-24%	i	i	-12%	2%
COc1ccc(F)cc1-c1cccc(C(=O)NCCNC(=O)Nc2ccc(Cl)cc2)c1	32µM*	.	i	?	.
Cc1ccccc1-c1nccn2c(C3CN(C(=O)c4cc5ccccc5[nH]4)C3)ncc12	79µM*	?	-13%[88.5 µM]	89µM*	-28%[70.6 µM]
COc1cc(O)cc(C)c1C(=O)OC1C(CO)OC(OC2C(O)C(O)C(O)C(O)C2O)C(O)C1O (configuration not stated)	.	.	i	.	.
COC(=O)CNC(=O)c1nc(-c2c(C)cccc2C)c2ccccn12	-21%	?	i	?	0%
O=C(c1cc2n(n1)CC(c1ccc(Cl)cc1)OC2)N1CCc2ccccc2C1 (configuration not stated)	-9%	i	5%	-12%	-5%
Cc1cc(CNC(=O)c2cc(-c3ccccc3)cc3c2OCCN3C)no1	?	i	i	100µM*	3%[70.6 µM]
O=C(NCC1CCCO1)c1ccc2oc(-c3ccc(C(F)(F)F)cc3)nc2c1 (configuration not stated)	-20%	i	?	18µM*	?
Cc1nnc2ccc(N3CCCC(NC(=O)C(C)C)C3)nn12 (configuration not stated)	-19%[138 µM]	.	.	i	.
O=C(CCc1ccc(-c2ccc(Cl)cc2)[nH]1)N[C@@H]1C[C@@H]2OCC[C@@H]21	?	i	i	79µM*	-19%
CC(C)NC(=O)C1CCC(=O)N1C1CCN(C(=O)c2ccc(Cl)cc2)CC1 (configuration not stated)	-11%	.	i	i	.
O=C(NC1CC1)C1CCN(C(=O)c2ncn3c2COC(c2ccc(F)cc2)C3)CC1 (configuration not stated)	i	35µM*	-2%	8%	3%
COc1ccc(CCNC(=O)c2cc(-c3ccc(OC)cc3)nc3c2cnn3C)cc1	?	.	i	?	.
CN(CC#N)C(=O)c1cc(-c2ccccc2C(F)(F)F)nc2c1cnn2C	-25%	.	.	-3%	.
CN1CC2CN(C(=O)NCc3ccc(F)cc3)CC(C1)O2	-21%	i	i	12%	-2%
O=C(NC1CCCC1)C1CCCCN1Cc1ccc(-c2cccs2)cc1 (configuration not stated)	40µM*	.	i	32µM*	.
Cc1cc(-c2nc3ncccc3[nH]2)c(C)[nH]1	?	40µM*	-4%[88.5 µM]	?	-1%[70.6 µM]
OCc1ccc(CN2C[C@H](O)C[C@H]2c2nc(-c3ccc4c(c3)OCO4)no2)o1	-28%[174 µM]	18µM*	?	-16%[172 µM]	-13%[70.6 µM]
CN(CC1CCOC1)C(=O)Nc1cccc(Cl)c1F (configuration not stated)	i	i	i	2%	6%
CC(C)n1cc(CN2CCC(Oc3ccc(C(=O)NC4CCCC4)cc3Cl)CC2)cn1	40µM*	i	0%	?	3%
O=C(NCCc1ccccc1)Nc1cccc(-c2nnc3n2CCCC3)c1	-14%	i	4%	?	-14%
COc1ccc(N2CCN(c3nc(C(=O)NCc4ccccc4C)cs3)CC2)cc1	?	i	?	28µM*	-28%
O=C(NCc1ccccc1Cl)C1CCCCN1Cc1ccc(-c2ccsc2)cc1 (configuration not stated)	28µM*	.	-10%	35µM*	.
SMILES	3T3 cytotox	Luciferase inh	GPT2 inh	HEK cytotox	NPR1 antag
Cc1c(-c2ccccc2)[nH]c2c(CNC(=O)c3ccc(=O)n(C)n3)cc(Cl)cc12	?	?	-33%	28µM*	11µM*
COc1cccc(COC2CN(C(=O)CC3CCCC3)CC(=O)N(Cc3ccccn3)C2)c1 (configuration not stated)	-4%	i	i	-4%	-2%
Cc1noc([C@H]2CCN(Cc3cc(F)cc(F)c3)C[C@H]2NC(=O)C2CC2)n1	?	i	-21%	28µM*	1%
O=S(=O)(c1ccccc1)N1CCC(F)(c2nc(-c3ccncc3)no2)CC1	?	.	i	32µM*	.
c1ccc(-c2noc(-c3cncnc3N3CCN(c4ccccc4)CC3)n2)cc1	?	?	1%	45µM*	-21%
COc1ccc(-n2nc(C)c([C@@H]3C=C[C@@H](NC(=O)NC4CCCCC4)C3)c2C)cc1	?	?	-2%[88.5 µM]	?	22µM*
COCCc1noc([C@@H]2CN(Cc3ccc(C(C)C)cc3)C[C@H]2CO)n1	?	i	i	40µM*	-28%
CN(Cc1ccc2nonc2c1)Cc1cn(-c2ccccc2)nn1	-12%	i	-1%[11.5 µM]	?	4%
COCC(=O)NCC12CCCC=C1NC(=O)CC2 (configuration not stated)	1%	i	-22%	5%	1%
CC(C)N[C@H]1C[C@@H](Cc2cc(CC3CCCCC3)on2)C1(C)C	45µM*	i	i	32µM*	8%[70.6 µM]
Cc1nn(Cc2ccccc2)c(C)c1[C@@H]1C=C[C@@H](NC(=O)c2ccco2)C1	?	i	1%[88.5 µM]	71µM*	-2%[70.6 µM]
C[S+](=O)([O-])Nc1cccc(-c2nc(N3CCOCC3)cc3c2CN(CC2CC2)C3=O)c1	?	i	3%	-22%	-2%
Cc1nnc(-c2cc(-c3cccnc3)ccn2)n1C1CCCCC1	89µM*	i	2%[88.5 µM]	i	5%[70.6 µM]
O=C(O)C1(c2ccccc2)CCN(S(=O)(=O)c2cc(C(F)(F)F)cc(C(F)(F)F)c2)CC1	-12%	.	-26%	-21%	.
CC1=C(C(=O)Nc2ccccc2)C(c2cccc(C)c2)N2C(CC(=O)NC(C)C)=CSC2=N1 (configuration not stated)	?	i	i	?	?
CC1CCN(CC2CCCN(C(=O)c3ccc(F)cc3)CC2)CC1 (configuration not stated)	-31%	i	-5%	-3%	1%
Cc1ccccc1N1CCCN(Cc2cccc(CCN)c2)CC1	?	i	?	28µM*	-4%
CN(C)C[C@@H]1CN(c2ncccn2)C[C@H]1NC(=O)c1ccncc1	-12%	i	-8%	-7%	0%
